Reference: a collection of fitness landscapes (doi:10.1016/j.celrep.2020.107928)
The full ranking holds about 81,000 sequences; the median of “one-hybrid fitness for binding parS DNA” is about -0.17, and the highest 2% start at about 0.51. The sample as a whole holds a higher share of the highest values than the screen did.

B1: Caulobacter ParB omega fusion; a variant is named by its letters at X, in order, B8GW30 (parent)
chain: MESVVVGEPGMSEGRRGLGRGLSALLGEVDAAPAQAPGEQLGGSREAPIEILQRNPDQPRRTFREEDLEDLSNSIREKGVLQPILVRPSPDTAGEYQIVAGERAWRAAQRAGLKTVPIMVRELDDLAVLEIGIIENVQRADLNVLEEALSYKVLMEKFERTQENIAQTIGKSXSHVANXMRLLXLPDEVQSYLVSGELTAXHARAIAAAADPVALAKQIIEGGLSVRETEALARKAPNLSAGKSKGGRPPRVKDTDTQALESDLSSVLGLDVSIDHRGSTGTLTITYATLEQLDDLCNRLTRGI

Variants of: B1
Experiment: one-hybrid fitness for binding parS DNA (scaled: cognate 1, non-cognate 0); higher = stronger binding
Details: with parS DNA site
Summary of the method: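 In E. coli USO, a HIS3 reporter with its site placed 19 bp from the promoter was used to select Caulobacter ParB variants randomised at four specificity codons. Growth lasted 48 hours at 37°C on histidine-free M9 containing 0.1 mM IPTG and 5 mM 3-AT. Fitness was taken as the log change in variant-to-wild-type read ratio from Illumina sequencing of pre- and post-selection plasmids, rescaled between the non-cognate and cognate sites.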

| Variant | one-hybrid fitness for binding parS DNA |
| --- | --- |
| EPIG | ≤ 0.2 |
| PHQC | ≤ 0.2 |
| MHER | ≤ 0.2 |
| KLAC | ≤ 0.2 |
| REVS | ≤ 0.2 |
| REVG | ≤ 0.2 |
| REKS | 0.66 |
| REKN | ≤ 0.2 |
| RERS | 0.529 |
| REKG | 0.533 |
| RERH | ≤ 0.2 |
| REYS | 0.287 |
| REYG | ≤ 0.2 |
| QTIM | ≤ 0.2 |
| KYAR | ≤ 0.2 |
| EYFS | ≤ 0.2 |
| PLFV | ≤ 0.2 |
| VHQV | ≤ 0.2 |
| TPHK | ≤ 0.2 |
| RYCG | 0.974 |
| RYNY | 0.466 |
| RYNG | 0.975 |
| RYYN | 0.383 |

| Variant | one-hybrid fitness for binding parS DNA |
| --- | --- |
| RYYH | ≤ 0.2 |
| RYHG | 1 |
| RYCD | ≤ 0.2 |
| RYCN | 0.382 |
| RYHQ | ≤ 0.2 |
| RYHK | ≤ 0.2 |
| RYYG | 0.997 |
| RYNK | ≤ 0.2 |
| IKAI | ≤ 0.2 |
| HHKY | ≤ 0.2 |
| RSDE | ≤ 0.2 |
| FGTM | ≤ 0.2 |
| PPRW | ≤ 0.2 |
| KGNG | ≤ 0.2 |
| QLTS | ≤ 0.2 |
| DASE | ≤ 0.2 |
| GPYH | 0.233 |
| GWLC | ≤ 0.2 |
| EELW | ≤ 0.2 |
| SCTR | ≤ 0.2 |
| IRQT | ≤ 0.2 |
| VEHR | ≤ 0.2 |
| RYLY | 0.462 |

| Variant | one-hybrid fitness for binding parS DNA |
| --- | --- |
| RYGF | 0.205 |
| RYLM | 0.324 |
| RYSD | ≤ 0.2 |
| RYSG | 0.984 |
| RYWK | ≤ 0.2 |
| RYGG | 0.97 |
| RYSP | ≤ 0.2 |
| RYWG | 0.89 |
| RYGR | ≤ 0.2 |
| RYLG | 0.986 |
| RYWQ | ≤ 0.2 |
| AIYV | ≤ 0.2 |
| RKII | ≤ 0.2 |
| QIVC | ≤ 0.2 |
| KAHG | ≤ 0.2 |
| VQHT | ≤ 0.2 |
| HLQY | ≤ 0.2 |
| RYQF | 0.207 |
| RYQG | 0.971 |
| RYDP | ≤ 0.2 |
| RYDG | 0.913 |
| RYRH | ≤ 0.2 |
| RYQM | 0.31 |

| Variant | one-hybrid fitness for binding parS DNA |
| --- | --- |
| RYRG | 0.92 |
| RYDH | ≤ 0.2 |
| RYRP | ≤ 0.2 |
| SLFE | ≤ 0.2 |
| WPSR | ≤ 0.2 |
| QMHP | ≤ 0.2 |
| VYQY | ≤ 0.2 |
| SHPH | ≤ 0.2 |
| RWNY | 0.339 |
| RWAT | 0.614 |
| RWNT | 0.682 |
| RWFT | 0.497 |
| RWIT | 0.387 |
| RWET | 0.437 |
| RWRT | 0.722 |
| RWAR | ≤ 0.2 |
| RWNQ | ≤ 0.2 |
| RWDT | 0.512 |
| PRFH | ≤ 0.2 |
| HAWM | ≤ 0.2 |
| IKVG | ≤ 0.2 |
| EEHS | ≤ 0.2 |
| NPMG | ≤ 0.2 |

| Variant | one-hybrid fitness for binding parS DNA |
| --- | --- |
| CKHA | ≤ 0.2 |
| GRFC | ≤ 0.2 |
| PTDC | ≤ 0.2 |
| AWVV | ≤ 0.2 |
| DFLV | ≤ 0.2 |
| TRVH | ≤ 0.2 |
| KVCE | ≤ 0.2 |
| NTDV | ≤ 0.2 |
| SNDS | ≤ 0.2 |
| RWCY | ≤ 0.2 |
| RWGT | 0.548 |
| RWCF | ≤ 0.2 |
| RWYT | 0.596 |
| RWHT | 0.655 |
| RWPT | 0.284 |
| RWCT | 0.611 |
| RWWT | 0.507 |
| PDGT | ≤ 0.2 |
| PKSV | ≤ 0.2 |
| QRHM | ≤ 0.2 |
| THKG | ≤ 0.2 |
| MWHG | ≤ 0.2 |
| YDRG | ≤ 0.2 |

| Variant | one-hybrid fitness for binding parS DNA |
| --- | --- |
| TVTH | ≤ 0.2 |
| GSYT | ≤ 0.2 |
| MYQT | ≤ 0.2 |
| GLVV | ≤ 0.2 |
| RWQN | 0.264 |
| RWSN | 0.318 |
| RWLT | 0.556 |
| RWVT | 0.43 |
| RWQD | ≤ 0.2 |
| RWST | 0.665 |
| RWSD | ≤ 0.2 |
| RWKQ | ≤ 0.2 |
| RWQT | 0.618 |
| RWKT | 0.811 |
| THYN | ≤ 0.2 |
| TFIW | ≤ 0.2 |
| SPRC | ≤ 0.2 |
| DYFS | ≤ 0.2 |
| HAPN | ≤ 0.2 |
| RKAW | ≤ 0.2 |
| FTYI | ≤ 0.2 |
| RVVV | ≤ 0.2 |
| SIHC | ≤ 0.2 |

| Variant | one-hybrid fitness for binding parS DNA |
| --- | --- |
| LMAG | ≤ 0.2 |
| QCAE | ≤ 0.2 |
| RLFH | 0.258 |
| RLFC | 0.948 |
| RLAM | 0.342 |
| RLAC | 0.995 |
| RLFP | ≤ 0.2 |
| RLAR | ≤ 0.2 |
| FKTR | ≤ 0.2 |
| LCPN | ≤ 0.2 |
| GYEP | ≤ 0.2 |
| RAYA | 0.602 |
| NANA | ≤ 0.2 |
| RAIA | 0.461 |
| RAPA | 0.231 |
| RACA | 0.609 |
| RADA | 0.563 |
| DACA | ≤ 0.2 |
| RANA | 0.595 |
